# Test results taken from paper PMC7862700, “An all-to-all approach to the identification of sequence-specific readers for epigenetic DNA modifications on cytosine”.
# Key:
# Assay in all cases: DAPPL (digital affinity profiling via proximity ligation, sequencing); 10 mM Tris-HCl pH 7.5, 50 mM NaCl, 1 mM DTT, 4% glycerol, room temperature, 30 min; GST-TFs on glutathione beads, 16-mer random dsDNA library, 0.1% formaldehyde crosslink after washing; high values mean tight binding
# FEV = target: T1, FEV (Homo sapiens, UniProt Q99581 1-238); details: protein: recombinant; tags: N-terminal GST; dsDNA, one strand shown
# T1 sequence: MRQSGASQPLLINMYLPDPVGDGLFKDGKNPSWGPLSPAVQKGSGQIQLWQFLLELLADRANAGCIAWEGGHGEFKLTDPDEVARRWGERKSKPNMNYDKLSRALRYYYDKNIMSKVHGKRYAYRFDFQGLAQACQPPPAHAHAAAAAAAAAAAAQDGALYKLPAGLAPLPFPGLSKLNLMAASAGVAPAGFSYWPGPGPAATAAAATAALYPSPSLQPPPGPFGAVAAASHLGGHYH
# Method in brief: (§1)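 Each value of binding signal is a hexamer's read frequency for a factor divided by the same hexamer's frequency in the tag-only sample. Barcoded, bead-captured GST fusions of human transcription factors made in yeast were pooled with that sample and incubated with 200 nmole of a random double-stranded 16-mer DNA library in Tris/NaCl/DTT/glycerol buffer at room temperature for 30 min. Washing, 0.1% formaldehyde crosslinking, proximity ligation, PCR and Illumina NextSeq500 sequencing followed.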
# ETV5 = ETV5 (Homo sapiens, UniProt P41161 1-510); details: protein: recombinant; tags: N-terminal GST; dsDNA, one strand shown
# Sequence of ETV5 (P41161 whole entry): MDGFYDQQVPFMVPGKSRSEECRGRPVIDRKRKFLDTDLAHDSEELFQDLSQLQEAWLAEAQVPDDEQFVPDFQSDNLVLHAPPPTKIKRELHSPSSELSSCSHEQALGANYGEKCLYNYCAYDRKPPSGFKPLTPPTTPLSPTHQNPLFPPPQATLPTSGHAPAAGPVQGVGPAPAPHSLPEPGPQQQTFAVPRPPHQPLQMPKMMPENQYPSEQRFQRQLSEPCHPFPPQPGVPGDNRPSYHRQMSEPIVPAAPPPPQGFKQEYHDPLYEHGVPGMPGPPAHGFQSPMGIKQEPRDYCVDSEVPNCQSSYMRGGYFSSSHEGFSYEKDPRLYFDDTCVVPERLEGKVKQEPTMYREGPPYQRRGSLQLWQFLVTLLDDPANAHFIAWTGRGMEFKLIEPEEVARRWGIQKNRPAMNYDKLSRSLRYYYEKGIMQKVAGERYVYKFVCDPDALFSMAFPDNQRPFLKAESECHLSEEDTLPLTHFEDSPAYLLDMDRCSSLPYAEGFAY
# Method in brief: as §1
# HSF1 = HSF1 (Homo sapiens, UniProt Q00613 1-529); details: protein: recombinant; tags: N-terminal GST; chain copies: 3; dsDNA, one strand shown
# Sequence of HSF1 (Q00613 whole entry): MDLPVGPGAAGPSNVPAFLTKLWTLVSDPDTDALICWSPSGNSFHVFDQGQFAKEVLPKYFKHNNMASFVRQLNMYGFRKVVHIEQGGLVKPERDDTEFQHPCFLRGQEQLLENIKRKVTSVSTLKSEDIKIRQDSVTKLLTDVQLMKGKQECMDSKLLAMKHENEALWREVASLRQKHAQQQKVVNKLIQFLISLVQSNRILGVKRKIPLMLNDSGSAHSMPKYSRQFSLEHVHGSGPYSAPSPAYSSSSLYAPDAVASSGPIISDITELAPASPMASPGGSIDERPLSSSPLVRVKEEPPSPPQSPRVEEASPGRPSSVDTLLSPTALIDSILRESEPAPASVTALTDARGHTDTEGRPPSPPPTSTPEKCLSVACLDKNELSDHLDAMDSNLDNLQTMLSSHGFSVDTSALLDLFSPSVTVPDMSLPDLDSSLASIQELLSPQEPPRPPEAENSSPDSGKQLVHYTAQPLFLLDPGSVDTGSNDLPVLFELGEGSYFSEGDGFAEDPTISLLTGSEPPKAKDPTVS
# Method in brief: as §1
# SPIC = target: T2, SPIC (Homo sapiens, UniProt Q8N5J4 1-248); details: protein: recombinant; tags: N-terminal GST; dsDNA, one strand shown
# T2 sequence: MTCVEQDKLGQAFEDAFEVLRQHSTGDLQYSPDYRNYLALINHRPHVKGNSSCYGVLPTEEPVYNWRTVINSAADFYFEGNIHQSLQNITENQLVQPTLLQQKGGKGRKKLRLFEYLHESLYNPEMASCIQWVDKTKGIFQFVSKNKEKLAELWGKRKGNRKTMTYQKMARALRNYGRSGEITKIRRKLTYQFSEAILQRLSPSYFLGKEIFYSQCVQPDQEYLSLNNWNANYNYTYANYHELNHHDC
# Method in brief: as §1
# ELF4 = ELF4 (Homo sapiens, UniProt Q99607 1-663); details: protein: recombinant; tags: N-terminal GST; dsDNA, one strand shown
# Sequence of ELF4 (Q99607 whole entry): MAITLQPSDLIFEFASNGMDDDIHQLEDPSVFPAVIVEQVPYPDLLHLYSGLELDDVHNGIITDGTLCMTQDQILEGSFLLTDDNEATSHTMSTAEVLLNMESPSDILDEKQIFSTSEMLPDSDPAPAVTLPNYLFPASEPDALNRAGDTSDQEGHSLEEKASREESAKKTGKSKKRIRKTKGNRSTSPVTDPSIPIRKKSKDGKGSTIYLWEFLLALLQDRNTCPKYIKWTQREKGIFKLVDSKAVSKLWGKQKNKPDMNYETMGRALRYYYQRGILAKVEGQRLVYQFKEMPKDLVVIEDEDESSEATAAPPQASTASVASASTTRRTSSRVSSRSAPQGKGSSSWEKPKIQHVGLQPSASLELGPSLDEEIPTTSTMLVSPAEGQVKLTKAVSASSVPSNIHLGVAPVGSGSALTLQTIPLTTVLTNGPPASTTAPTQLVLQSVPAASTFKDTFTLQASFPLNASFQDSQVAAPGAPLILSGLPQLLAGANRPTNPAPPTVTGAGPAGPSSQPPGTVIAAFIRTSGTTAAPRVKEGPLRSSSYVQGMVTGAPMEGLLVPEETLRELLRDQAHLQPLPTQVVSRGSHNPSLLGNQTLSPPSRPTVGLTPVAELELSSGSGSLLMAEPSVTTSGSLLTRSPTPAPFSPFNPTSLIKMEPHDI
# Method in brief: as §1
# ELK4 = target: T3, ELK4 (Homo sapiens, UniProt P28324-2 1-405); details: protein: recombinant; tags: N-terminal GST; dsDNA, one strand shown
# T3 sequence: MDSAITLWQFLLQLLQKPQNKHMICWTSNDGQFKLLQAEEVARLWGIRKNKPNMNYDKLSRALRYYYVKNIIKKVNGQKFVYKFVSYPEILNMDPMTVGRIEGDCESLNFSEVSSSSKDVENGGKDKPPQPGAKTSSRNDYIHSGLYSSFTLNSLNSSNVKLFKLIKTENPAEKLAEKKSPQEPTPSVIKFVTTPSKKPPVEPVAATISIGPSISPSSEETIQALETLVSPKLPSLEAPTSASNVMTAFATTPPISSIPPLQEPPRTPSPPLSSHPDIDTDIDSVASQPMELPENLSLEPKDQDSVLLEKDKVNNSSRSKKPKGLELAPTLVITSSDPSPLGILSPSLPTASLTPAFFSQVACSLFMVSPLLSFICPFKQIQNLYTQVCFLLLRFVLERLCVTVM
# Method in brief: as §1
# ETV2 = target: T4, ETV2 (Homo sapiens, UniProt O00321 1-342); details: protein: recombinant; tags: N-terminal GST; dsDNA, one strand shown
# T4 sequence: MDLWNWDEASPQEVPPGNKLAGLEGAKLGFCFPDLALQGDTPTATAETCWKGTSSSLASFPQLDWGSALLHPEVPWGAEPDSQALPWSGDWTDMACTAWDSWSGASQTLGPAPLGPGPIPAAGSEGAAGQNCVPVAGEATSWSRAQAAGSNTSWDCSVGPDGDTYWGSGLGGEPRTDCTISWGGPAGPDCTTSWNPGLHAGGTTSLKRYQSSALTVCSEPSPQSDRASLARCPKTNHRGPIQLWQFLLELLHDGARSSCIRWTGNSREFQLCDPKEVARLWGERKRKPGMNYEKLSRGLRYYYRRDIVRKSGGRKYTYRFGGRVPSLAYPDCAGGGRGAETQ
# Method in brief: as §1
# ELF3 = target: T5, ELF3 (Homo sapiens, UniProt P78545 1-371); details: protein: recombinant; tags: N-terminal GST; dsDNA, one strand shown
# T5 sequence: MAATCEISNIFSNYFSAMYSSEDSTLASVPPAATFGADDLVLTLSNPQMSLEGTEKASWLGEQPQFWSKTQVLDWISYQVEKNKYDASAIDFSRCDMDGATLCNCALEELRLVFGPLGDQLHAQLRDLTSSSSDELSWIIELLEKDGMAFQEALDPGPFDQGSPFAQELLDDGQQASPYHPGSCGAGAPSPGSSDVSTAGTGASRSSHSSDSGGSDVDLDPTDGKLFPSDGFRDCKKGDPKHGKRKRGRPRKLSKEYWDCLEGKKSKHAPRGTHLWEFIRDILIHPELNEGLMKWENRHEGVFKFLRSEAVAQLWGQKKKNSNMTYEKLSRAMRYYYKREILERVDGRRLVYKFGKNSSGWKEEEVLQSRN
# Method in brief: as §1
# CRX = CRX (Homo sapiens, UniProt O43186 1-299); details: protein: recombinant; tags: N-terminal GST; dsDNA, one strand shown
# Sequence of CRX (O43186 whole entry): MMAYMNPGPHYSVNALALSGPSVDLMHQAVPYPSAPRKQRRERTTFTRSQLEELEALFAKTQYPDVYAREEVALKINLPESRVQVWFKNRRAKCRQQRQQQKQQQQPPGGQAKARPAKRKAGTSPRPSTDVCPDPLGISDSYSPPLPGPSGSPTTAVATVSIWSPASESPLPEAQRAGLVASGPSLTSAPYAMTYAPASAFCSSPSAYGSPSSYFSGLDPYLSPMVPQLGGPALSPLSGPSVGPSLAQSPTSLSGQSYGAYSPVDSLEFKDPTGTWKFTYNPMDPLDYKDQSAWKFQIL
# Method in brief: as §1
# ETV1 = ETV1 (Homo sapiens, UniProt P50549 1-477); details: protein: recombinant; tags: N-terminal GST; dsDNA, one strand shown
# Sequence of ETV1 (P50549 whole entry): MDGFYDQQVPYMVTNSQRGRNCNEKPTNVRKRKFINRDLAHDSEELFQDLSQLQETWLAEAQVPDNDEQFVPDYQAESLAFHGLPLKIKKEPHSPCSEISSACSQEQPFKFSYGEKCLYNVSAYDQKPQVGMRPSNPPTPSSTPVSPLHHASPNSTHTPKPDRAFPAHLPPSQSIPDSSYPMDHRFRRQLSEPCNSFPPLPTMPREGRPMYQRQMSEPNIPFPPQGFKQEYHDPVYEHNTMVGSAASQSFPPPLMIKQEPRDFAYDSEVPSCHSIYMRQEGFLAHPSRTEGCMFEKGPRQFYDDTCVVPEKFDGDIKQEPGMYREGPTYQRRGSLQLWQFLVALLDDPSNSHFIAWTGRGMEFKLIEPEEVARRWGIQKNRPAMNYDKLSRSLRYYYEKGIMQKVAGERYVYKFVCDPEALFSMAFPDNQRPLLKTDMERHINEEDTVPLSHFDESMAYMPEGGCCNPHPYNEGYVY
# Method in brief: as §1
# ERF = target: T6, ERF (Homo sapiens, UniProt P50548 1-548); details: protein: recombinant; tags: N-terminal GST; dsDNA, one strand shown
# T6 sequence: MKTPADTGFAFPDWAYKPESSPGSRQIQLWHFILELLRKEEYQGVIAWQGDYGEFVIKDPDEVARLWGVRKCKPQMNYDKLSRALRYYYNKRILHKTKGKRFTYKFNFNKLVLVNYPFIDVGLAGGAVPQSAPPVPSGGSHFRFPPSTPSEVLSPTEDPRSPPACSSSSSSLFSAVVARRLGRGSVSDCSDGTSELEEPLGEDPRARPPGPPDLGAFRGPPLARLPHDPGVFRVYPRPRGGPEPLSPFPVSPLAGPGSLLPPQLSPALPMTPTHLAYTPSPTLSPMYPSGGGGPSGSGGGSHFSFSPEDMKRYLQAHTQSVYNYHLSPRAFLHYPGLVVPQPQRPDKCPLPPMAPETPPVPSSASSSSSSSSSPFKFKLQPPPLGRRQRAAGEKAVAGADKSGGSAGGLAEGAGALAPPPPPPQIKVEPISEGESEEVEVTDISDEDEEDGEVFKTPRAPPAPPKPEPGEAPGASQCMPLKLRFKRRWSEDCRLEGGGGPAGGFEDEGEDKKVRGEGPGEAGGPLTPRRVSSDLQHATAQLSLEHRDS
# Method in brief: as §1
# ETV3L = target: T7, ETV3L (Homo sapiens, UniProt Q6ZN32 1-361); details: protein: recombinant; tags: N-terminal GST; dsDNA, one strand shown
# T7 sequence: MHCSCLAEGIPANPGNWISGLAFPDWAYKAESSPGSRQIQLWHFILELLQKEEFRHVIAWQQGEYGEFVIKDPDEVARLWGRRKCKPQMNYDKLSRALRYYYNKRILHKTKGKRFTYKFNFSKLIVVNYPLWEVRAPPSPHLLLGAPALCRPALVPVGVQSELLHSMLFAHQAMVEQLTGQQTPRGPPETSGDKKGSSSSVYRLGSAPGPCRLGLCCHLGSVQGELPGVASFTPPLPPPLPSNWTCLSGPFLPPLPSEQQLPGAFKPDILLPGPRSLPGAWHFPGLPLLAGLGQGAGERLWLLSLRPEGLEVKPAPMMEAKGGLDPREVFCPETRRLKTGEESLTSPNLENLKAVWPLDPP
# Method in brief: as §1
# ETS2 = target: T8, ETS2 (Homo sapiens, UniProt P15036 1-469); details: protein: recombinant; tags: N-terminal GST; dsDNA, one strand shown
# T8 sequence: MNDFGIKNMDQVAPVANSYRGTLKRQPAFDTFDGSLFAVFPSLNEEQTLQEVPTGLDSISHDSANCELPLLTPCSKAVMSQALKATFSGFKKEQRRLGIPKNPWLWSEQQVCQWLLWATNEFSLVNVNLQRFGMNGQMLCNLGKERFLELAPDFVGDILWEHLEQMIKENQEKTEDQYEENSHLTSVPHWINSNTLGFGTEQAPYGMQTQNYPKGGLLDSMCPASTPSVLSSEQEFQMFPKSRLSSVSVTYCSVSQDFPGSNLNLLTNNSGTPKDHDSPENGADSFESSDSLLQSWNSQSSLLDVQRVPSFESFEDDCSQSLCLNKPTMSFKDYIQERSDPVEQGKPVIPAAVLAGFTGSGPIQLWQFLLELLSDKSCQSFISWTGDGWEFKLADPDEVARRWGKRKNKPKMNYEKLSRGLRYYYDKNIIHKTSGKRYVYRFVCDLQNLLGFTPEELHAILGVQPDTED
# Method in brief: as §1
# SPDEF = target: T9, SPDEF (Homo sapiens, UniProt O95238 1-335); details: protein: recombinant; tags: N-terminal GST; dsDNA, one strand shown
# T9 sequence: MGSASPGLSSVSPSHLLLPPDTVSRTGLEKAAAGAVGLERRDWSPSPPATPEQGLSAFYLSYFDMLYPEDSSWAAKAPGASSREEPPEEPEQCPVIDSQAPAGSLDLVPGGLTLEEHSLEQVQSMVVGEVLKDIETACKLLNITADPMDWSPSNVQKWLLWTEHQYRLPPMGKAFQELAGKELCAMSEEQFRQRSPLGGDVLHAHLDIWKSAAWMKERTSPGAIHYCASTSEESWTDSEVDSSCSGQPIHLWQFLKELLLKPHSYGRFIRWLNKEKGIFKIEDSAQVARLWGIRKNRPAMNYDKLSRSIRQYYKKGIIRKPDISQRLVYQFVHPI
# Method in brief: as §1
# ETV7 = target: T10, ETV7 (Homo sapiens, UniProt Q9Y603 1-341); details: protein: recombinant; tags: N-terminal GST; dsDNA, one strand shown
# T10 sequence: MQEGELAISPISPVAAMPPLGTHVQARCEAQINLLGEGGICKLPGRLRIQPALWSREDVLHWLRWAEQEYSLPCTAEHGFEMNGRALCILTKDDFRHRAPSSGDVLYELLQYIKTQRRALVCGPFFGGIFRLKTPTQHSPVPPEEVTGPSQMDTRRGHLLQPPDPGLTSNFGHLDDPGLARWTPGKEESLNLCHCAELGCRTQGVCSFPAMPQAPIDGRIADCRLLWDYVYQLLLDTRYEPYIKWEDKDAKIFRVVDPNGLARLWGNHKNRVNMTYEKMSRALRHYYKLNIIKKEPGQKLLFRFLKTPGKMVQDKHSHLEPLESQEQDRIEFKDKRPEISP
# Method in brief: as §1
# ELF5 = target: T11, ELF5 (Homo sapiens, UniProt Q9UKW6-2 1-255); details: protein: recombinant; tags: N-terminal GST; dsDNA, one strand shown
# T11 sequence: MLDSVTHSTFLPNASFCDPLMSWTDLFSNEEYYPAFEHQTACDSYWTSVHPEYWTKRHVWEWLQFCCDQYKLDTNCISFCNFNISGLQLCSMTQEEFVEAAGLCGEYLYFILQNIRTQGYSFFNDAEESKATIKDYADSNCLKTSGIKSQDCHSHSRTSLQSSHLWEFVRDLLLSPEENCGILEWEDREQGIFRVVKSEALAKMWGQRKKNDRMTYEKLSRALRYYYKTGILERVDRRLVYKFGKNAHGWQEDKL
# Method in brief: as §1
# ETV3 = target: T12, ETV3 (Homo sapiens, UniProt P41162-2 1-143); details: protein: recombinant; tags: N-terminal GST; dsDNA, one strand shown
# T12 sequence: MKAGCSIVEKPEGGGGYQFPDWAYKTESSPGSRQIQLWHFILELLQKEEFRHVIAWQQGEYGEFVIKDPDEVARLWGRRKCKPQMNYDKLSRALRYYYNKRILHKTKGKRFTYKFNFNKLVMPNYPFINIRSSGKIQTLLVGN
# Method in brief: as §1
# ETV6 = ETV6 (Homo sapiens, UniProt P41212 1-452); details: protein: recombinant; tags: N-terminal GST; dsDNA, one strand shown
# Sequence of ETV6 (P41212 whole entry): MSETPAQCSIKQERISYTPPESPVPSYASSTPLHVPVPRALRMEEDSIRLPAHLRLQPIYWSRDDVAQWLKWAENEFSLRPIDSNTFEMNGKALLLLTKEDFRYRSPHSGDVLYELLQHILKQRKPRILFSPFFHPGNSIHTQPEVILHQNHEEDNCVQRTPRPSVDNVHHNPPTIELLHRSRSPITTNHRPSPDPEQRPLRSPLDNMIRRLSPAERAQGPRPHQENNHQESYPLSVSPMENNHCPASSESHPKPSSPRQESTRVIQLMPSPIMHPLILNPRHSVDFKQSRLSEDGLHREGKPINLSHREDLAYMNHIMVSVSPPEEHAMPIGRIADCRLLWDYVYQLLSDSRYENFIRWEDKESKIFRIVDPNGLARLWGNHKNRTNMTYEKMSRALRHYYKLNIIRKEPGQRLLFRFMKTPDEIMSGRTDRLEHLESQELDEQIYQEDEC
# Method in brief: as §1
sequence,measurement,setting,value
TCCTTC,binding signal,FEV,"2.2 fold enrichment (6-mer frequency, TF over GST control)"
same,binding signal,ETV5,"2.1 fold enrichment (6-mer frequency, TF over GST control)"
same,binding signal,HSF1,"2.13 fold enrichment (6-mer frequency, TF over GST control)"
same,binding signal,SPIC,"2.26 fold enrichment (6-mer frequency, TF over GST control)"
same,binding signal,ELF4,"2.08 fold enrichment (6-mer frequency, TF over GST control)"
same,binding signal,ELK4,"2.04 fold enrichment (6-mer frequency, TF over GST control)"
same,binding signal,ETV2,"2.47 fold enrichment (6-mer frequency, TF over GST control)"
same,binding signal,ELF3,"1.85 fold enrichment (6-mer frequency, TF over GST control)"
same,binding signal,CRX,"1.72 fold enrichment (6-mer frequency, TF over GST control)"
same,binding signal,ETV1,"2.05 fold enrichment (6-mer frequency, TF over GST control)"
same,binding signal,ERF,"1.95 fold enrichment (6-mer frequency, TF over GST control)"
same,binding signal,ETV3L,"1.9 fold enrichment (6-mer frequency, TF over GST control)"
same,binding signal,ETS2,"2.09 fold enrichment (6-mer frequency, TF over GST control)"
same,binding signal,SPDEF,"2.21 fold enrichment (6-mer frequency, TF over GST control)"
same,binding signal,ETV7,"1.92 fold enrichment (6-mer frequency, TF over GST control)"
same,binding signal,ELF5,"3.06 fold enrichment (6-mer frequency, TF over GST control)"
same,binding signal,ETV3,"2.21 fold enrichment (6-mer frequency, TF over GST control)"
same,binding signal,ETV6,"2.31 fold enrichment (6-mer frequency, TF over GST control)"
